Compounds with a hit are over-represented: about 1.5% of the library has one in this group of screens.
GASC-1 inh = inhibitors of human GASC-1 (JMJD2C) demethylase; GST-JMJD2C(1-420) H3K9me3 demethylation, DELFIA europium; inhibition, % at 2.35 µM; AID 2099; hit rate 0.069% among 330,000;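 active = more than half of a compound's replicate wells show inhibition beyond 50%, single wells judged on their own value; inconclusive = some, but no more than half, of replicates pass 50% inhibition; inactive = no replicate passes 50% inhibition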;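 note: signal counts dimethyl H3K9 product captured on neutravidin plate; 0% = median of DMSO wells and 100% = 0.3 times that DMSO median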
Target sequence (Q9H3R0 1-420 limits assumed): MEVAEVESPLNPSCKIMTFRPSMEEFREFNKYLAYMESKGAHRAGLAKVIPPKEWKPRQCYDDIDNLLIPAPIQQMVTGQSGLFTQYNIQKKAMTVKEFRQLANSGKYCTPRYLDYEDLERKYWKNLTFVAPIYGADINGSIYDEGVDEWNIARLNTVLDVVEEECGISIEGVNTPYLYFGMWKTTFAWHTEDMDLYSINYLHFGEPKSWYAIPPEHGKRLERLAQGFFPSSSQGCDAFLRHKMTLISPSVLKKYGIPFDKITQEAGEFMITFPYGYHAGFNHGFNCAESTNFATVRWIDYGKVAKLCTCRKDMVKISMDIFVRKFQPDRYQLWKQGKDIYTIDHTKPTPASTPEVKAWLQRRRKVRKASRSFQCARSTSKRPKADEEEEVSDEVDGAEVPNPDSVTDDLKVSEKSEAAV
NALP3 yeast inh = inhibitors of NALP3 inflammasome in yeast; Yeast reconstituted NLRP3/ASC/caspase-1, beta-gal luminescence, 24 h; AID 2825; inhibition, % at 10 µM; hit rate 0.39% among 330,000;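 active = inhibition of 50% or more; inactive = inhibition below 50%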;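 note: plate controls were induced DMSO wells for no effect and uninduced yeast grown without galactose for full effect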
HDAC3 inh = human HDAC3 inhibition; O15379; recombinant HDAC3, fluorogenic peptide/trypsin coupled, fluorescence; inhibition, % at 8.3 µM; hit rate 0.15% among 320,000; AID 2718; in the data active = inhibition above about 26%, passing the limit was not always enough; inconclusive = no clear call, values can overlap the other calls
PolyA inh = yeast polyadenylation inhibition; S. cerevisiae SKY197-pL101 polyadenylation reporter, beta-gal luminescence; efflux-impaired pdr1/pdr3 knockout yeast; score 100 = 6 SD above DMSO; activity score, % at 12 µM; hit rate 0.02% among 300,000; AID 1875;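 active = lowest replicate activity score at least 50, where 100 means six control SD above control mean; inconclusive = lowest score under 50 but half or more replicates reach 50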;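 note: yeast exposed to compound for 9 h at 30 °C; higher score means more reporter readthrough which indicates perturbed polyadenylation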
NALP1 inh = NALP1 inhibition; S. cerevisiae NALP1/ASC/caspase-1 growth, X-gal OD620, 72 h; inhibition, % at 10 µM; hit rate 0.61% among 280,000; in the data active = inhibition mostly above about 24%, no sharp cut-off; inactive = mostly below about 32%
Efflux pump mplx = antifungal efflux pump inhibition, Nile Red retention. S. cerevisiae Candida pump triplex. inhibition, % at 10 µM. hit rate 0.44% among 330,000;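 active = plate passing quality check with inhibition over a set limit, or well fluorescence over plate mean plus 4 SD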;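 note: Nile Red retained in pooled yeast measured as flow cytometry median fluorescence; 0% = buffer negative control and 100% = Enniatin B positive control; higher means more Nile Red kept so more efflux inhibition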
NALP3 confirm = confirmation of NALP3 inhibitors in yeast; hit rate 81% among 1,300; yeast expressing human NALP3, luminescence; inhibition, % at 10 µM; shares compounds with NALP3 yeast inh; in the data active = inhibition above about 48%
Casp1 ASC ctr = active in yeast caspase-1-ASC counter-screen for NALP3 inhibitors; shares compounds with NALP3 yeast inh; inhibition, % at 10 µM; yeast expressing Caspase-1-ASC, luminescence counter screen; hit rate 66% among 1,000; AID 488784
NALP3 retest = confirmation retest of NALP3 inhibitors in yeast; shares compounds with NALP3 yeast inh; yeast expressing human NALP3, luminescence read-out; inhibition, % at 10 µM; hit rate 53% among 1,000
The depositor's hits bear a star; i = inactive; ? = inconclusive; . = no result shown. Cut-off read from the data, not from the text of the source, unless noted: active = inhibition above about 50%; inactive = the rest.

SMILES | GASC-1 inh | NALP3 yeast inh | HDAC3 inh | PolyA inh | NALP1 inh | Efflux pump mplx | NALP3 confirm | Casp1 ASC ctr | NALP3 retest
O=C1CS/C(=C/C(=O)c2cccc(Cl)c2)N1 | 5 | 66* | 6 | 27 | -7 | 0 | 72* | 54* | 59*
c1ccc(-c2n[nH]c3ccccc23)cc1 | 2 | 65* | 0 | -6 | 22* | 0 | 85* | 70* | 63*
CCn1c(CNC(=O)c2ccc(OC)cc2)nnc1SCC(=O)c1ccccc1 | -9 | 11 | -1 | 11 | 29 | 0 | . | . | .
O=C(NCC1CCCO1)C1CCCN(S(=O)(=O)c2cc(Cl)ccc2Cl)C1 (centres undefined) | -25 | 12 | -8 | 8 | 8 | 0 | . | . | .
CCCN1C(=O)SC(CC(=O)Nc2ccccc2)C1=O (centres undefined) | 5 | 33 | 2 | 10 | 27 | 0 | . | . | .
Cc1ccc(OCC(=O)OC2CCS(=O)(=O)C2)cc1 (centres undefined) | 17 | 5 | -5 | 2 | -8 | 0 | . | . | .
O=C(Nc1scc(-c2ccc(Br)cc2)c1C(=O)O)c1ccccc1F | 4 | 82* | 3 | 18 | . | 0 | 91* | . | .
N/C(=N\N=C/c1ccc(F)cc1)N/N=C\c1ccc(F)cc1 | -3 | 64* | 8 | -21 | -10 | 1 | 76* | 70* | 65*
Cn1c(=O)c2sccc2n2c(CCCC(=O)NCc3ccco3)nnc12 | -3 | -5 | -2 | 22 | 2 | 0 | . | . | .
O=S1(=O)C=C(Sc2nc3ccccc3s2)c2ccccc21 | 8 | 62* | -2 | -20 | 12 | 0 | 64* | 86* | 59*
CCCOc1ncnc2c1[nH]c1ccccc12 | 1 | 74* | -6 | 2 | -2 | 0 | 88* | 81* | 76*
COc1cc(-c2nnc(-c3cc(OC)c(OC)c(OC)c3)o2)cc(OC)c1OC | -21 | 12 | -21 | 20 | -9 | 0 | . | . | .
CN(CC(=O)Nc1ccc(F)cc1)C(=O)c1cc(-c2cccs2)nn1-c1ccccc1 | . | 18 | . | . | . | . | . | . | .
O=c1cc(CSc2nnc(Nc3ccccc3)s2)nc2sccn12 | . | -1 | 3 | . | 3 | 0 | . | . | .
COC(=O)Nc1ccc(SCC(=O)c2cccc([N+](=O)[O-])c2)cc1 | -3 | 54* | 4 | -32 | 24 | 0 | 63* | 58* | 41
NCCc1nnc(SCc2ccccc2Cl)o1 | -15 | 73* | -2 | -29 | -9 | 0 | 73* | 70* | 72*
COCc1cc(N2CCOCC2)nc(SCc2ccc(Cl)cc2)n1 | -6 | 58* | 3 | -24 | 18 | 0 | 47* | 68* | 43
Cc1ccc(NC(=O)N[C@H](C(=O)O)C(C)C)c(C)c1 | -2 | 9 | . | 6 | 7 | 0 | . | . | .
CC(=O)Oc1ccc2occ(C(=O)c3cccs3)c2c1 | -10 | 75* | -6 | -14 | -14 | 0 | 88* | 81* | 77*
Brc1ccc(-c2cn3c(n2)SCC3)cc1 | 0 | 59* | 3 | -11 | 15 | 0 | 64* | 63* | 61*
Cc1cc(C)nc(S/C=C/C(=O)c2ccccc2F)n1 | -8 | 33 | -4 | -21 | 30 | 0 | . | . | .
CSc1ccc2c(c1)N(CCC1CCCCN1C)c1ccccc1S2 (centres undefined) | -16 | 52* | 3 | 3 | 50* | 0 | 60* | 52* | 33
Oc1ccc(Oc2ccc(Oc3ccc(O)cc3)cc2)cc1 | 2 | 79* | 8 | -1 | 38* | 0 | 83* | 93* | 85*
COc1ccc(Cl)cc1S(=O)(=O)NC(C)C(=O)NCc1ccc2c(c1)OCO2 (centres undefined) | 9 | 15 | -2 | 5 | 25 | 0 | . | . | .
Oc1cccc(-c2nc3ccccc3s2)c1 | -2 | 73* | 2 | -24 | 11 | 0 | 84* | 82* | 69*
SMILES | GASC-1 inh | NALP3 yeast inh | HDAC3 inh | PolyA inh | NALP1 inh | Efflux pump mplx | NALP3 confirm | Casp1 ASC ctr | NALP3 retest
C/C(=N\NC(=S)NCc1ccccc1)c1ccc2ccccc2c1OC(F)F | 16 | 56* | -2 | -36 | -5 | 0 | 16 | . | .
CCSc1nnc(NC(=O)c2ccccc2)s1 | 4 | 43 | -1 | -8 | 46 | 0 | . | . | .
COc1ccccc1-c1cc(C(=O)NC2CCCC2)no1 | 0 | 53* | -10 | -6 | 21 | 0 | 50* | 50* | 49
CCN(CC)c1ccc(Nc2nc(Cl)ncc2Br)cc1 | -7 | 54* | 1 | 2 | 38 | 0 | 64* | 54* | 44
Cc1[nH]n(-c2ccccc2)c(=O)c1Sc1ccc(Cl)cc1 | -4 | -16 | -4 | -16 | -3 | 0 | . | . | .
CC1CCN(c2ccc(-c3cccs3)nn2)CC1 | 0 | 52* | -2 | 33 | 8 | 0 | 79* | . | .
C/C(=N\NC(=O)c1cccc(Br)c1)c1ccccn1 | -27 | 61* | 0 | 7 | 39 | 0 | 84* | 85* | 69*
CCCN1CCc2c(sc(NC(=O)Cc3ccc(F)cc3)c2C(N)=O)C1 | -2 | -3 | -8 | 18 | 20 | 0 | . | . | .
Cc1ccc(C(=O)NC(=C(Cl)Cl)S(=O)(=O)c2ccc(Cl)cc2)cc1 | -1 | 57* | 6 | -18 | 13 | 0 | 41 | 33 | 40
COc1cc(C=O)c(Br)cc1OCC(=O)NCCc1ccccc1 | -10 | -112 | 6 | -1 | -12 | 0 | -19 | . | .
O=C(Nc1cccc(Br)c1)c1cc2ccccc2o1 | -10 | 64* | 8 | -5 | 8 | 0 | 62* | 48 | 60*
CC(C)(C)c1ccc(C(=O)N/N=C/c2cccc(Cl)c2)cc1 | 9 | 54* | -19 | 21 | 27 | 0 | 71* | 54* | 41
O=C(N/N=C/C(Br)=C/c1ccccc1)c1cccs1 | 41 | 50* | 4 | 16 | 4 | 0 | 63* | . | .
CC(Cc1ccccc1)(NC(=O)CN)c1ccccc1 (centres undefined) | -8 | 91* | 3 | -6 | 63* | 0 | 96* | 94* | 93*
O=C1CN(C(=O)CNC(=O)c2ccc(Cl)cc2Cl)CCN1 | 0 | 7 | 13 | -2 | 8 | 0 | . | . | .
COC(=O)C1C(C(=O)OC)C1(c1ccccc1)c1ccccc1 (centres undefined) | 24 | -138 | -7 | 11 | 0 | 0 | -38 | . | .
CCC1Oc2ccccc2N(Cc2ccccc2C)C1=O (centres undefined) | 36 | -151 | 3 | -10 | -20 | 0 | -22 | . | .
COc1ccc(C)cc1NC(=O)c1nn(C)cc1Br | 16 | 21 | 2 | 6 | 8 | 0 | . | . | .
CN(C)c1ncc(CN2CCC(CO)(CCCc3ccccc3)CC2)s1 | 6 | 70* | . | 7 | 6 | 0 | 25 | . | .
